MITF primary: blocks human microphthalmia-associated transcription factor. AlphaScreen MITF homodimerization, bead proximity signal. inhibition, % at 2.6 µM. hit rate 0.91% among 650,000. AID 1259374; in the data active means inhibition above about 50%
GPR151 ag: activates the human receptor GPR151 | hit rate 1% among 650,000 | activation, % at 11.2 µM | PathHunter beta-arrestin GPR151 cells, luminescence; in the data active means activation above about 4.9%
Target sequence (Q8TDV0 whole entry, looked up): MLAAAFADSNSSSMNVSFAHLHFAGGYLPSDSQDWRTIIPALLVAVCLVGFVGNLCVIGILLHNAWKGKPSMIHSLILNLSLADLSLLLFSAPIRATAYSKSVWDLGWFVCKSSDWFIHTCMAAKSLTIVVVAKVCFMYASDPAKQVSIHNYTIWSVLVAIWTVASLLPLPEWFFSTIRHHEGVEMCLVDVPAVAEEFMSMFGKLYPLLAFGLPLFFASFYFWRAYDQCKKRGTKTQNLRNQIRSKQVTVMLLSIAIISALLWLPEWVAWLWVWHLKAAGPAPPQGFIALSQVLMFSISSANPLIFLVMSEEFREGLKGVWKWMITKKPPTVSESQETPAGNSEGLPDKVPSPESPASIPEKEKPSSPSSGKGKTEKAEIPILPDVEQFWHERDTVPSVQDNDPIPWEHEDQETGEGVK
TEAD-YAP inh: TEAD-YAP interaction inhibition; AID 1259422; HEK-TIYL cells, TEAD-Gal4/YAP UAS-luciferase luminescence; inhibition, % at 9.12 µM; hit rate 1.4% among 640,000; in the data active means inhibition above about 32%
FBW7 act: activators of human E3 ligase FBW7; AlphaScreen FBW7–phospho-cyclin E peptide binding, activator screen; normalized activity (activation), % at 26.1 µM; AID 1259310; hit rate 0.13% among 650,000; Q969H0; in the data active means normalized activity above about 1.9%;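 further: purified mutant Fbw7 with reduced substrate affinity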
GPR151 conf act: confirmation of human GPR151 activators; 6,700 tested, under 10 active; GPR151 PathHunter beta-arrestin cells, luminescence, 90 min; % of EA-reagent control over plate median; shares compounds with GPR151 ag; activation, % at 11.2 µM;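 active means mean percent activation across replicates above the confirmation screen cutoff of 4.91%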
GPR119 ag: counter-screen for GPR151 activators: effect on human GPR119. shares compounds with GPR151 ag. GPR119 PathHunter beta-arrestin cells, luminescence, 90 min; 0 = compound-well median, 100 = enzyme-acceptor control. activation, % at 11.2 µM. hit rate 0.3% among 6,700;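 active means mean percent activation in the counterscreen above 29.09%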;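 further: counterscreen on off-target GPR119 to flag nonselective hits from the GPR151 activator screen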
Numbers stand for hits; - = inactive; . = no result given; ! = not active in a repeat. An excerpt weighted towards active compounds, which were near 3.5% of everything screened.

SMILES | MITF primary | GPR151 ag | TEAD-YAP inh | FBW7 act | GPR151 conf act | GPR119 ag
COCCOC(=O)c1c(C)oc2ccc(OCC#N)cc12 | - | 11 | - | - | - | -
O=C(Nc1ccccc1C(=O)O)c1cc[n+]([O-])cc1 | - | - | - | - | . | .
O=C1NC(=S)S/C1=C\c1ccc(N2CCOCC2)c([N+](=O)[O-])c1 | - | - | - | - | . | .
Cc1ccc(C(=O)NC(=S)NNC(=O)CCN2CCOCC2)cc1 | - | - | - | - | . | .
O=S(=O)(c1cccc(Cl)c1)N1CCC(c2nc3ccccc3[nH]2)CC1 | - | - | - | - | . | .
CC(C)(C)c1ccc(/C=N\NC(=O)CN2CCN(Cc3ccccc3)CC2)cc1 | - | - | - | - | . | .
O=c1cc(-c2ccc3c(c2)OCCO3)oc2ccc([N+](=O)[O-])cc12 | - | - | - | - | . | .
CC(=O)Nc1ccc(S(=O)(=O)Nc2cc(Cl)c(Cl)cc2Cl)cc1 | - | - | - | - | . | .
CC(=O)NC1=NN(C(C)=O)C(C)(c2ccc(C)o2)S1 (stereo not given) | - | - | - | - | . | .
Cc1ncc(CO)c(/C=N/NC(=O)c2ccc(Cl)c(Cl)c2)c1O | - | - | - | - | . | .
CCN(CC)C(=O)CSc1nc2cc3c(cc2c(=O)n1Cc1ccc(C(=O)N2CCN(c4ccccc4)CC2)cc1)OCO3 | - | - | - | - | . | .
O=C(CCCCCNC(=O)c1ccccc1)N/N=C/c1ccccc1O | - | 9.6 | - | - | - | -
Cc1ccc2nc(-c3ccc(C)c(C)c3)cc(C(=O)OCC(=O)c3ccc([N+](=O)[O-])cc3)c2c1 | - | 5.6 | - | - | - | -
Cc1ccc([N+](=O)[O-])cc1NC(=O)CN(CCc1ccccc1)S(C)(=O)=O | - | - | - | - | . | .
NN1C(=O)c2ccccc2NC1C1CC=CCC1 (stereo not given) | - | 20 | - | - | - | -
Clc1cccc(OCCn2cncn2)c1Cl | - | - | - | - | . | .
Oc1ccc(C2CNCCc3c2cc(O)c(O)c3Cl)cc1 (stereo not given) | - | 6.6! | - | - | - | -
Cc1nc(SCC(O)CCl)c([N+](=O)[O-])[nH]1 (stereo not given) | - | 8.5 | - | - | - | -
CCCCCOC(=O)C1=C(C)NC(=O)NC1c1ccc(Cl)c(Cl)c1 (stereo not given) | - | - | - | - | . | .
Cc1ccc2nc(N3CCN(C(=O)Nc4ccc5c(c4)OCO5)CC3)[nH]c2c1 | - | - | - | - | . | .
Cc1cc(C(=O)Nc2ccc(Br)c(C)n2)ccc1[N+](=O)[O-] | - | 5.0 | - | - | - | -
O=c1cc(CO)oc(C(Nc2ccccn2)c2cccc(Cl)c2)c1O (stereo not given) | - | 5.0 | - | - | - | -
CN(C)c1ccc(NC2CC(=O)N(c3cccc(Cl)c3)C2=O)cc1 (stereo not given) | - | - | - | - | . | .
Cc1nc(Nc2ccc(N(C)C)cc2)nc(Nc2ccc(N(C)C)cc2)c1[N+](=O)[O-] | - | 10 | - | - | - | -
Oc1ccc(Br)cc1CN1CCN(CC2CC3C=CC2C3)CC1 (stereo not given) | - | - | - | - | . | .
SMILES | MITF primary | GPR151 ag | TEAD-YAP inh | FBW7 act | GPR151 conf act | GPR119 ag
CCOC(=O)Cc1c(C)c2ccc(N(CC)CC)cc2oc1=O | - | 7.2 | - | - | - | -
O=C(Cc1cn(-c2ccc(Cl)nn2)c2ccccc12)NCCN1CCOCC1 | - | 7.8 | - | - | - | -
COc1nn(C)cc1C(=O)NCC(=O)Nc1ccc2c(c1)Cc1ccccc1-2 | - | 9.5 | - | - | - | -
O=C(Nc1ccc(C(=O)O)cc1)/C(=C\c1ccc([N+](=O)[O-])cc1)NC(=O)c1ccccc1Cl | - | - | - | - | . | .
Clc1ccc2nc(CSc3nncn3-c3ccccc3)cn2c1 | - | 5.1 | - | - | - | -
CC(C)N1CCc2c(sc(NC(=O)c3cccc(Oc4ccccc4)c3)c2C(N)=O)C1 | - | - | - | - | . | .
COc1ccc2c(Cl)c(C(=O)NN3CCOCC3)sc2c1 | - | - | - | - | . | .

Screening data: PubChem, The Scripps Research Institute Molecular Screening Center
